Measurements as given in PubChem BioAssay AID881 (National Center for Advancing Translational Sciences (NCATS), 2007).
The campaign covered roughly 110,000 compounds. About 610 (0.55%) were called active. Another 3% or so got no clear call; they are omitted. Calls come from the whole dose curve; as a rule, active = well fitted inhibition curve with a large enough effect; inconclusive = small, poorly fitted or top-dose-only effect; inactive = no such curve, though single readings can be large or run the other way. This excerpt belongs to a sample that is enriched for actives.

These compounds were tested against Polyunsaturated fatty acid lipoxygenase ALOX15B (Homo sapiens) (UniProt O15296) (assay: qHTS Assay for Inhibitors of 15-hLO-2 (15-human lipoxygenase 2)). Settings: purified 15hLO-2, xylenol orange hydroperoxide absorbance; series mostly up to 57.1 µM; activity change, negative = inhibition: at the top concentration.
Polyunsaturated fatty acid lipoxygenase ALOX15B (Homo sapiens), sequence (O15296 whole entry, looked up): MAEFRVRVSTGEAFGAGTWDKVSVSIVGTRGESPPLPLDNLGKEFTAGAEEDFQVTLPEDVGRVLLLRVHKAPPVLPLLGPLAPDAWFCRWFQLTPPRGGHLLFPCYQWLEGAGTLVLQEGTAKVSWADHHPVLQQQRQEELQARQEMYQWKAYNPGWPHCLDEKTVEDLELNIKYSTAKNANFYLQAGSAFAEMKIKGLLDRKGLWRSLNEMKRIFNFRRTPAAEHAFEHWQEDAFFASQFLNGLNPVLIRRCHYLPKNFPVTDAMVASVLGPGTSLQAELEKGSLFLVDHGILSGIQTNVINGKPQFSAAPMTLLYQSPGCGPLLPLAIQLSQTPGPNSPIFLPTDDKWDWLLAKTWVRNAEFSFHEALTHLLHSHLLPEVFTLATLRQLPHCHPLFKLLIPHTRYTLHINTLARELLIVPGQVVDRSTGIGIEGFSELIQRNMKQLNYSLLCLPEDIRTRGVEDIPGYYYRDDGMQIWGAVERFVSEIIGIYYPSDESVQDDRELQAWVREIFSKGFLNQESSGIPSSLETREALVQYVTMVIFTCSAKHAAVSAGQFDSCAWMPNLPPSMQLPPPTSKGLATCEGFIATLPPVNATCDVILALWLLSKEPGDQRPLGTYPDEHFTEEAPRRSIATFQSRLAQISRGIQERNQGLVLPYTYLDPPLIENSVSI
Description: Assay Overview: NIH Molecular Libraries Screening Centers Network [MLSCN] NIH Chemical Genomics Center [NCGC] MLSCN Grant: MH081283-01A1 PI Name: Holman, T.R., University of California, Santa Cruz Human lipoxygenase 15hLO-2 is a member of the closely related lipoxygenase family of enzymes which catalyze the site-specific oxidation of arachidonic acid to various hormone precursor molecules and as such is a candidate for drug development in a variety of disease areas, such as cancer and inflammation. Inhibition of 15hLO-2 activity was screened by utilizing arachidonic acid as a substrate. The extent of hydroperoxide product formation was measured by a secondary chromogenic reaction in which xylenol orange (XO, Sigma-Aldrich, cat. number 39,818-7) reacts with the ferric ions produced from the reaction between the hydroperoxide and ferrous ions. The Fe(III)-XO complex is characterized with red-shifted absorbance at 560 nm. A purified preparation of human 15hLO-2 was supplied by Professor Ted Holman, University of California, Santa Cruz.
Assay Protocol: Buffer: 25 mM Hepes pH 7.5, 0.01% Triton X-100. Reagents/Controls: Buffer in columns 3 and 4 as negative control (no enzyme). Substrate solution: 45 uM arachidonic acid (Sigma-Aldrich, St. Louis, MO) final concentration dispensed throughout the plate. Enzyme: 50 nM 15hLO-2 final concentration in columns 1, 2, 5-48. Column 1 is neutral (100% activity). Column 2 contained pin-transferred titration of NDGA (nordihidroguaiaretic acid, Sigma-Aldrich, N 5023, top concentration 10 mM in DMSO, then 1:2 dilution in duplicate). (Dilution factor: 23 nL into 4 uL.) Chromogenic detection reagent (divalent iron/xylenol orange, Fe-XO): 200 uM xylenol orange plus 300 uM ferrous ammonium sulfate prepared freshly in 50 mM sulfuric acid. Assay Steps: Three uL of enzyme were dispensed to 1536-well Greiner black clear bottom plates. Compounds and controls (23 nL) were transferred via Kalypsys PinTool. The plates were incubated for 15 min at room temperature, and then 1 uL of substrate solution was added to start the reaction. After room temperature incubation for 90 minutes, 4 uL of Fe-XO solution was added to each well followed by a short spin (1000 rpm, 15 sec) and the plates were then incubated for 30 min. The absorbance at 405 and 573 nm were measured using ViewLux (Perkin-Elmer) High-throughput CCD imager and absorbance protocol settings. The 573-to-405 absorbance ratio was used to compute reaction progress.
% is set by controls: 0 for no effect and ±100 for the full control effect; potency is the fitted concentration of half-maximal effect.
Note: nearly all actives have a fitted effect of over 60% in size.

Row | Structure (SMILES) | activity change, negative = inhibition | Potency
1 | CCC(=O)Nc1ccc(C(=O)Nc2cccc(OC)c2)cc1 | 2.43% (inactive) | –
2 | CCOn1c(SC(C)C)nc2ccccc2c1=O | 0.625% (inactive) | –
3 | Cc1ccnc(-n2sc3ccccc3c2=O)n1 | – | 7.94 µM (active)
4 | COc1ccccc1N=C(C)C1=C(O)COC1=O | 1.25% (inactive) | –
5 | O=C(CSCc1ccc(Cl)cc1)N1CCCCC1 | 1.73% (inactive) | –
6 | COc1cccc2c1OCC(C(=O)NCc1ccc(Cl)cc1Cl)=C2 | 10.8% (inactive) | –
7 | CCOC(=O)C1C/C(=C\C(C)=O)c2cccc(C(F)(F)F)c2O1 (stereo not given) | 4.83% [at 0.0915 µM] (inactive) | –
8 | CCCNC(=S)NC1CC2CCCC(C1)N2CC(C)C (stereo not given) | 4.08% (inactive) | –
9 | O=[N+]([O-])c1cccc(-c2nnc3c4ccccc4c4ccccc4n23)c1 | -21.4% (inactive) | –
10 | CC(=O)CC(c1ccccc1)C1C(=O)Oc2ccccc2C1=O (stereo not given) | 12.2% [at 0.0915 µM] (inactive) | –
11 | O=C(NCc1ccco1)C1(c2ccc(Cl)cc2)CCCC1 | -3.03% (inactive) | –
12 | CC1CCN(c2ccc(S(=O)(=O)Nc3cc(C(=O)O)cc(C(=O)O)c3)cc2[N+](=O)[O-])CC1 | 2.65% (inactive) | –
13 | CN(C)c1ccc(CNC2C3CC4CC(C3)CC2C4)cc1 (stereo not given) | 67.5% (inactive) | –
14 | Cc1cc(N/C=C\C(=O)c2ccc(Cl)c(Cl)c2)no1 | -13.7% (inactive) | –
15 | CCC(C)N1C(=O)S/C(=C/c2ccc(Sc3nc4ccccc4[nH]3)o2)C1=O (stereo not given) | 42.9% (inactive) | –
16 | Cc1cnc(NC(=O)CSc2nnc(C)s2)s1 | -2.24% (inactive) | –
17 | C#C[C@]1(O)CC[C@H]2[C@@H]3CCC4=CC(=O)CC[C@@H]4[C@H]3CC[C@@]21CC | -11.5% [at 0.0915 µM] (inactive) | –
18 | CC1(C)O[C@@H]2C[C@@H]3[C@H]4C[C@@H](F)C5=CC(=O)C=C[C@]5(C)[C@@]4(F)[C@@H](O)C[C@]3(C)[C@]2(C(=O)CO)O1 | -10.6% [at 0.0915 µM] (inactive) | –
19 | Cc1ccc(NC2(C#N)C(=O)Nc3ccccc32)cc1 (stereo not given) | -9.55% (inactive) | –
20 | C#CCN(N(C)c1ncc(C(F)(F)F)cc1Cl)S(=O)(=O)c1ccc2ccccc2c1 | -5.59% (inactive) | –
21 | CC(C)CCSc1ncnc2c1oc1nc3c(cc12)COC(C)(C)C3 | 13.4% (inactive) | –
22 | Oc1cc2c(cc1O)CN(C(=S)NCCc1ccc(Cl)cc1)CCC2 | – | 12.6 µM (active)

Row | Structure (SMILES) | activity change, negative = inhibition | Potency
23 | COc1ccc(C(=O)NNC(=O)c2cnccn2)cc1[N+](=O)[O-] | -1.79% (inactive) | –
24 | Cc1ccccc1OCC(=O)NCC(=O)OCC(=O)c1ccc2ccccc2c1 | 5.04% (inactive) | –
25 | O=C(c1cccc(N2CCCC2=O)c1)N1CCOCC1 | -6.64% (inactive) | –
26 | O=c1c2ccccc2nc2n1C(CSCc1ccccc1)CS2 (stereo not given) | -0.0852% (inactive) | –
27 | O=C1Nc2ccccc2C12Nc1ccccc1S2 (stereo not given) | – | 7.94 µM (active)
28 | COC(=O)C1C(=O)NCC1c1ccc(OC)cc1 (stereo not given) | 1.92% (inactive) | –
29 | CC(C)(CNC(=O)c1cc(=O)[nH]c2ccccc12)N1CCOCC1 | 4.69% (inactive) | –
30 | COc1cc(C(=O)N2CCOCC2)cc(OC)c1OC | 5.48% [at 0.0915 µM] (inactive) | –
31 | Cc1ccc(CNC(=O)CCNC(=O)Cn2ccc3ccccc3c2=O)cc1 | 10.9% (inactive) | –
32 | CCOC(=O)Cn1c(-c2cccnc2Cl)nc2ccccc21 | 2.59% (inactive) | –
33 | CCOC(=O)N1CCC(Nc2c(NCCCN3CCN(CC)CC3)c(=O)c2=O)CC1 | 2.51% (inactive) | –
34 | COc1ccc(-c2c(C)cc3oc(=O)cc(-c4ccccc4)c3c2C)cc1OC | -3.53% [at 0.0915 µM] (inactive) | –
35 | COc1cc(OC)c2c(-c3cccc(-c4cccc(N)c4)c3)cc(=O)oc2c1 | 3.54% [at 0.0915 µM] (inactive) | –
36 | Cc1cccc(-n2ncc(C#N)c2-n2cccc2)c1 | -4.9% (inactive) | –
37 | COc1ccc(Nc2nc(=O)[nH]nc2C)cc1 | -3.1% (inactive) | –
38 | COc1cccc(N=c2oc3c(C)ncc(CO)c3cc2C(N)=O)c1 | -13.3% (inactive) | –
39 | Cc1ccccc1-c1ccc(C(=O)O)s1 | -3.34% [at 0.0915 µM] (inactive) | –
40 | O=S1(=O)CCN(Cc2ccccc2Cl)CC1 | -0.814% (inactive) | –
41 | COC(=O)c1ccccc1NC(=O)CN(Cc1ccc(Cl)cc1)S(C)(=O)=O | 7.94% (inactive) | –
42 | COc1ccc(Nc2nc(-c3ccccc3)cs2)cc1 | -0.853% (inactive) | –
43 | CCCCCCCCCCCCCCCCO | 14.3% [at 0.0915 µM] (inactive) | –
44 | CCN1CCN(C(=O)/C=C\C(=O)O)CC1 | 4% (inactive) | –

Row | Structure (SMILES) | activity change, negative = inhibition | Potency
45 | C=CCNC(=S)N/N=C/c1ccc(OCc2ccccc2)cc1 | -12.6% (inactive) | –
46 | COc1ccc(C)cc1NC(=O)CCS(=O)(=O)c1cccc2nonc12 | -1.24% (inactive) | –
47 | O=C1CCC[C@@H]2CC(N3CCCCC3)C[C@@H]3CCN1[C@H]23 (stereo not given in full) | -0.97% [at 0.0915 µM] (inactive) | –
48 | Oc1c(Cl)cc(Cl)c(Cl)c1Cc1c(O)c(Cl)cc(Cl)c1Cl | – | 10 µM (active)
49 | C=CCN(N=Nc1cccc([N+](=O)[O-])c1)c1cccc([N+](=O)[O-])c1 | -5.62% (inactive) | –
50 | Cc1cccc([C@H]2[C@@H]3C=CC[C@@H](C)[C@@H]3C(=O)N2Cc2ccccc2)c1 | -6.63% [at 0.0915 µM] (inactive) | –
51 | c1cnc(Nc2nc(-c3ccc4ccccc4c3)cs2)nc1 | -9.83% (inactive) | –
52 | O=C(Nc1nnc(C2CC2)s1)c1ccccn1 | 28.8% (inactive) | –
53 | COC(=O)CSc1snnc1-c1ccc(Cl)c(Cl)c1 | 2.53% (inactive) | –
54 | CCOC(=O)c1cnc(SC)nc1Sc1ccc(Cl)cc1Cl | 6.61% (inactive) | –
55 | CC1=C(C/C=C(\C)CCCC(C)CCCC(C)CCCC(C)C)C(=O)c2ccccc2C1=O (stereo not given) | -19.6% [at 0.0915 µM] (inactive) | –
56 | COc1ccc(OC)c(Nc2nc(-c3ccc(O)c(O)c3)cs2)c1 | – | 12.6 µM (active)
57 | N#CC1=C(SCc2ccc(C#N)cc2)N=C(N)C(c2nc(-c3ccccc3)cs2)C12CCCCC2 (stereo not given) | -1.4% (inactive) | –
58 | Cc1ccc(F)c(NC(=O)CCc2ccccc2)c1 | 2.82% (inactive) | –
59 | Cc1ccc(-c2cc(=O)c3ccc(Cl)cc3[nH]2)cc1 | -2.63% [at 0.0915 µM] (inactive) | –
60 | CCOc1c2ccc(C(=O)NCc3ccc(OC(F)(F)F)cc3)cc2nn1C | 10.7% (inactive) | –
61 | Cc1ccc(-n2c(SCC(=O)NCc3ccc4c(c3)OCO4)nnc2-c2cccnc2)c(C)c1 | -2.26% (inactive) | –
62 | O=C1OCCN1C(=O)[C@H]1[C@H](c2ccccc2)C(c2ccc(F)cc2)=NN1c1ccccc1 | -26.1% [at 0.0915 µM] (inactive) | –
63 | O=C(O)c1cc2ccccc2c(=O)s1 | 1.13% (inactive) | –
64 | COc1cc(OC)cc(C(=O)NC(=S)N2CCN(c3ccc(C(F)(F)F)cc3[N+](=O)[O-])CC2)c1 | -13% (inactive) | –
65 | Cc1cccc(-n2cnc(C(=O)Nc3cccnc3)c2)n1 | 3.31% (inactive) | –
